Results: the supplement of paper PMC3724861
Only a selection was taken, and hits are over-represented in it overall. The true hit rate is not given. A number with no mark means an inactive call.

These sequences were tested on T1, Caupolican (Caup) homeodomain DNA-binding domain (assay: PBM E-score (8-mer, recovered from the published 9-mer minima) (E-score (dimensionless, -0.5 to 0.5)); Drosophila protein; higher = stronger relative binding preference, active = 0.31 or more).
T1 sequence: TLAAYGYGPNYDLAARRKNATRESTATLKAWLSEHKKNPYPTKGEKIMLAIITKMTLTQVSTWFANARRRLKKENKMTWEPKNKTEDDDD
Protocol: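 Protein binding microarray (PBM): in vitro transcribed/translated Caupolican (Caup) homeodomain DNA-binding domain (residues 214-303) applied at 100 nM to a universal 8-mer PBM array (Agilent AMADID 015681). The 8-mer enrichment score (E-score, range -0.5 to 0.5) was computed, and each 9-mer score is the minimum E-score of its two constituent 8-mers. The E-score is the same for a 9-mer and its reverse complement; 0.31 is the stated binding threshold.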
In the case of ACATCACG, the “PBM E-score” value is reported as 0.217. GCGTGTAA was tested, and the “PBM E-score” value was 0.327 (active). CGGTTGTA was tested, and the “PBM E-score” value was 0.209. With AAAACACG the “PBM E-score” value was 0.303. In the case of GGGACAAC, the “PBM E-score” value is reported as 0.178. In the case of TACATATA, the “PBM E-score” value is reported as 0.379 (active). GCTGTCAA was tested, and the “PBM E-score” value was 0.057. For AAACACAA, the “PBM E-score” value was 0.27. With TGACATCA the “PBM E-score” value was ≥ 0.333 (active). For GTACACCA, the “PBM E-score” value was 0.238. GAACACCA was tested, and the “PBM E-score” value was 0.195. GACGTGGA was tested, and the “PBM E-score” value was -0.0891. ACGTAGCT was tested, and the “PBM E-score” value was 0.0358. For CAAGGCGA, the “PBM E-score” value was -0.0101. In the case of AAAACAGT, the “PBM E-score” value is reported as 0.11. AGGCTTTC was tested, and the “PBM E-score” value was -0.088. With CCGTGTGA the “PBM E-score” value was 0.0813. For GACATGGA, the “PBM E-score” value was 0.345 (active). For GCATGGCA, the “PBM E-score” value was -0.0563. For CTTATGTC, the “PBM E-score” value was 0.224. In the case of GAATGTAC, the “PBM E-score” value is reported as 0.165. GTTACACA was tested, and the “PBM E-score” value was 0.339 (active). ACTCCGAG was tested, and the “PBM E-score” value was -0.0336. With TCATGTAA the “PBM E-score” value was 0.427 (active). In the case of ATTAGTGA, the “PBM E-score” value is reported as 0.107. With ACGCGACT the “PBM E-score” value was 0.0019. With CTATTGGA the “PBM E-score” value was 0.00708. For GAAGTGAC, the “PBM E-score” value was 0.0523. In the case of CATCTCAG, the “PBM E-score” value is reported as -0.0232. For AAGTTATG, the “PBM E-score” value was 0.185. For CGACAACG, the “PBM E-score” value was 0.168. With ACACGGAA the “PBM E-score” value was 0.291. ATCAACAG was tested, and the “PBM E-score” value was 0.109. With CTATTACA the “PBM E-score” value was 0.346 (active). In the case of GCAACAAA, the “PBM E-score” value is reported as 0.15. With GGCTTGCA the “PBM E-score” value was -0.0355. In the case of TACAAGTA, the “PBM E-score” value is reported as ≥ 0.407 (active). For AAGTATCC, the “PBM E-score” value was -0.0551. For ACCATGAC, the “PBM E-score” value was 0.0507. For GACACGAA, the “PBM E-score” value was 0.224. With TAATACAA the “PBM E-score” value was 0.278. In the case of ACCGCGGA, the “PBM E-score” value is reported as -0.137. In the case of AGTGTTTA, the “PBM E-score” value is reported as 0.176. In the case of GGACATAA, the “PBM E-score” value is reported as 0.211. For CGCGTAGC, the “PBM E-score” value was -0.153. In the case of CGTACAAC, the “PBM E-score” value is reported as 0.31 (active). In the case of CTCCGGAA, the “PBM E-score” value is reported as -0.126. For ACGAGTGC, the “PBM E-score” value was 0.0719. TGTAGTAA was tested, and the “PBM E-score” value was 0.376 (active). GTCTTGAA was tested, and the “PBM E-score” value was 0.0106. For GGTAGACA, the “PBM E-score” value was 0.117. In the case of AATGTAAA, the “PBM E-score” value is reported as 0.323 (active). For GCATGTTA, the “PBM E-score” value was 0.397 (active). With AACATACC the “PBM E-score” value was 0.303. With ATAACAGC the “PBM E-score” value was 0.148. With ACAACACC the “PBM E-score” value was 0.301. With CGAGACAA the “PBM E-score” value was 0.0948. With TACAAAGA the “PBM E-score” value was 0.239. CTGAACAC was tested, and the “PBM E-score” value was 0.235. CATTCATA was tested, and the “PBM E-score” value was 0.179. With CCGAGTCG the “PBM E-score” value was -0.169. With CCGCTTTA the “PBM E-score” value was -0.0283. For ACACACGT, the “PBM E-score” value was 0.254. ACGAAGTA was tested, and the “PBM E-score” value was 0.0633. In the case of TTGTTAAA, the “PBM E-score” value is reported as 0.23. CACACATA was tested, and the “PBM E-score” value was 0.164. For ATGTTTGG, the “PBM E-score” value was 0.229. For AGCCATAA, the “PBM E-score” value was 0.0213. In the case of CGGCTTAG, the “PBM E-score” value is reported as -0.235. In the case of AAAATGTA, the “PBM E-score” value is reported as 0.166. For ACATCAAC, the “PBM E-score” value was 0.235. For AACATTGA, the “PBM E-score” value was 0.243. In the case of CTGTAATA, the “PBM E-score” value is reported as 0.193. GAACATAA was tested, and the “PBM E-score” value was 0.282. With CAATAGCC the “PBM E-score” value was 0.0422. For AATTGAGT, the “PBM E-score” value was 0.131. With GATTTGCA the “PBM E-score” value was 0.0416. In the case of GCATTAGC, the “PBM E-score” value is reported as -0.144. CGGATGGC was tested, and the “PBM E-score” value was -0.0761. With ACTTGTGC the “PBM E-score” value was 0.0346. In the case of AATGTGTA, the “PBM E-score” value is reported as 0.311 (active). With AATAAATA the “PBM E-score” value was 0.202. For CTTGTACA, the “PBM E-score” value was 0.44 (active). With AACATGAA the “PBM E-score” value was 0.387 (active). For GTTGTACA, the “PBM E-score” value was 0.388 (active). For ACATGACG, the “PBM E-score” value was 0.297. For TCGCAACA, the “PBM E-score” value was 0.0932. For CTTACAAC, the “PBM E-score” value was 0.333 (active). GTGTAAGA was tested, and the “PBM E-score” value was 0.224. With ACGTAAAT the “PBM E-score” value was 0.102. With GCAAGTTA the “PBM E-score” value was 0.0766. TAGTGTAA was tested, and the “PBM E-score” value was 0.207. In the case of CTTGTGTA, the “PBM E-score” value is reported as ≥ 0.341 (active). In the case of AAAGCCCC, the “PBM E-score” value is reported as -0.238. ACGCAATC was tested, and the “PBM E-score” value was -0.0194. With CAAAACGG the “PBM E-score” value was 0.016. For GCACTACA, the “PBM E-score” value was 0.176. For CACACGTG, the “PBM E-score” value was 0.148. For ATGTACGA, the “PBM E-score” value was 0.395 (active). With TATTGACA the “PBM E-score” value was 0.322 (active). For CTGTATCC, the “PBM E-score” value was 0.2. GAAAGCAC was tested, and the “PBM E-score” value was 0.0573. AGTCGTCC was tested, and the “PBM E-score” value was -0.0214. In the case of GCATGAGC, the “PBM E-score” value is reported as -0.0712. TACACGAA was tested, and the “PBM E-score” value was 0.371 (active). With GTTTAATA the “PBM E-score” value was 0.23. With AGGTAAAA the “PBM E-score” value was 0.0159. GCGGTGCC was tested, and the “PBM E-score” value was -0.251. CATCCCAC was tested, and the “PBM E-score” value was -0.133. In the case of AGTGGCCG, the “PBM E-score” value is reported as -0.226. For CTTATGTA, the “PBM E-score” value was 0.345 (active). In the case of AATACAAC, the “PBM E-score” value is reported as 0.305. GTAGTTCA was tested, and the “PBM E-score” value was 0.136.
